Source: PubChem (National Center for Advancing Translational Sciences (NCATS))
In the library only some 19% were active in any assay of this set; here they are far more common.
TDP1 cell CPT: growth inhibition of DT40 Tdp1-/-;hTDP1 cells with camptothecin (screen for TDP1 inhibitors); chicken DT40 Tdp1-/-;hTDP1 cells + 20 nM CPT, ATP luminescence, 48 h; 420,000 tested, 12% active; Potency, µM (highest dose often 46.2 µM), most hits filed as inhibitors; AID 686979; note: nearly all actives have a fitted effect of over 55% in size
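Chicken DT40 Tdp1-/- cells complemented with human TDP1, 400 cells/well, exposed to compounds plus 20 nM camptothecin for at least 48 h at 37 C; viability read as ATP content by CellTiter-Glo luminescence.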
Giardia kill: Giardia lamblia killing | Giardia lamblia trophozoite viability | activity change, % at 7.66 µM, hits read low | 340,000 tested, 0.15% active; in the data active = activity change below about -80%; inconclusive = between about -30% and that limit;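 note: parasites exposed to compound for two days anaerobically before the ATP read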
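Luminescence from cellular ATP indicates surviving trophozoites (100 cells/well) following 48 hrs anaerobic compound treatment at 37 deg C; signal develops 15-30 min at room temperature.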
TDP1 inh: blocks human tyrosyl-DNA phosphodiesterase 1; Q9NUW8; recombinant TDP1, AlphaScreen DNA substrate cleavage; Potency, µM (top dose mostly 130 µM), most hits filed as inhibitors; 350,000 tested, 0.28% active; AID 485290; note: nearly all actives have a fitted effect of over 40% in size
Target sequence (Q9NUW8 whole entry, looked up): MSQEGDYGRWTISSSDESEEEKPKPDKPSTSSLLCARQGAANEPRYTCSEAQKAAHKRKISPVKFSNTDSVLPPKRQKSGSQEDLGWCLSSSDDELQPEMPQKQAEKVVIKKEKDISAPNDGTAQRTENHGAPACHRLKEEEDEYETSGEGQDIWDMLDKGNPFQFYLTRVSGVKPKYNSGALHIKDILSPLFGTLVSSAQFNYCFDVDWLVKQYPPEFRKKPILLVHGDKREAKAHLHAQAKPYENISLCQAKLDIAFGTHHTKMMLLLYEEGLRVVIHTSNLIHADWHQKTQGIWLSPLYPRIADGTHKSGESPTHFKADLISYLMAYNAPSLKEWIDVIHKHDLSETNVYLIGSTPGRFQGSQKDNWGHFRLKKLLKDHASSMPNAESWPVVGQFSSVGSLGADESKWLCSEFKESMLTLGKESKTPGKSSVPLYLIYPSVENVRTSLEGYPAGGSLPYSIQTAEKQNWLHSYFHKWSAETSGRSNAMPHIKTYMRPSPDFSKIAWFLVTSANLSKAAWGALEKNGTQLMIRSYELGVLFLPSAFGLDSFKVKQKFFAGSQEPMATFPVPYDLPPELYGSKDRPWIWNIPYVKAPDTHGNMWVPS
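Here, a 5' biotin and 3' phosphotyrosine-FITC DNA oligonucleotide reports Tdp1 activity: intact substrate bridges AlphaScreen beads, while cleavage leaves a 3' phosphate and drops signal. All incubations at room temperature.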
IL-1B inflam inh: inflammasome signaling inhibition, IL-1 beta readout. THP-1 LPS/ATP IL-1B secretion, AlphaLISA, 16 h; stronger effect = lower value. activity change, % at 57.5 µM. 360,000 tested, 4.7% active. AID 743279; in the data active = activity change below about -50%; inconclusive = mostly about -30% to -49%
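THP-1 cells pretreated 1 hr with compounds (up to 57.5 uM final), then stimulated with LPS (250 ng/mL final) plus ATP (1.25 mM final); secreted IL-1B measured by AlphaLISA after 16 hr, decreased signal indicating inhibition.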
ELG1 DNA repair: inhibitors of ELG1-dependent DNA repair in HEK293T cells; HEK293T ELG1-luciferase reporter, luminescence, 16 h; DNA damage induced by 5-fluorouridine; Potency, µM (highest dose often 46.1 µM), hits mostly inhibitors; 330,000 tested, 2.3% active; AID 504467; note: nearly all actives have a fitted effect of over 55% in size
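Reporter activity after DNA damage by 5-fluorouridine is monitored. Compound-treated cells incubate 16 hr at 37 °C, then ONE-Glo is added for 30 min before luminescence reading.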
TDP1 cell noCPT: qHTS for Inhibitors of human tyrosyl-DNA phosphodiesterase 1 (TDP1): qHTS in cells in absence of CPT; DT40 Tdp1-/- hTDP1 cells, no CPT, ATP luminescence, 48 h; Potency, µM (series often up to 46.2 µM), actives largely listed as inhibitors; 420,000 tested, 15% active; note: nearly all actives have a fitted effect of over 55% in size
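Chicken DT40 Tdp1-/- cells stably complemented with human TDP1 were seeded at 400 cells/well with DMSO in place of 20 nM camptothecin. After compound pinning, cells grew at least 48 hr at 37 °C; viability read by CellTiter-Glo luminescence.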
A number is an active result; [ ] = another dose, or the depositor's remark. Unless noted, calls come from the whole dose curve; as a rule, active = well fitted curve in the direction sought with a large enough effect; inconclusive = small, poorly fitted or top-dose-only effect, or another doubt; inactive = no such curve, though single readings can be large; an effect the other way counts as inactive or inconclusive.

COc1ccccc1C1CCN(C(=O)c2cnn(-c3ccccc3)c2C)CC1 was read as TDP1 cell CPT 20.6µM, Giardia kill inactive, TDP1 inh inactive, IL-1B inflam inh inactive, ELG1 DNA repair inconclusive and TDP1 cell noCPT 14.6µM.
Screening COc1ccc(Cn2c(C)nnc2-c2cnn(C)c2N)cc1 returned TDP1 cell CPT inactive, Giardia kill inactive, TDP1 inh inactive, IL-1B inflam inh inactive, ELG1 DNA repair inactive and TDP1 cell noCPT inactive.
`CCC(=O)N1CCN(c2ccc(OC)cc2[N+](=O)[O-])CC1` gave TDP1 cell CPT inactive, Giardia kill inactive, TDP1 inh inactive, IL-1B inflam inh inactive, ELG1 DNA repair inactive and TDP1 cell noCPT inactive.
COc1ccc2cc3cc(C(=O)N4CC(C)CC(C)C4)oc3nc2c1 (centres undefined) was read as TDP1 cell CPT inactive, Giardia kill inactive, TDP1 inh inactive, IL-1B inflam inh inactive, ELG1 DNA repair inconclusive and TDP1 cell noCPT inactive.
COc1ccc(/C=N/N2CCN(c3ccccc3OC)CC2)cc1Br was read as TDP1 cell CPT inactive, Giardia kill inactive, IL-1B inflam inh inactive, ELG1 DNA repair inconclusive and TDP1 cell noCPT inactive.
For CSc1nc(NCCOCCO)c2sc3nc(-c4ccco4)c4c(c3c2n1)CCC4 the results were TDP1 cell CPT 18µM, Giardia kill inactive, TDP1 inh 35µM, IL-1B inflam inh inactive, ELG1 DNA repair inactive and TDP1 cell noCPT 16µM.
COc1ccc(C)cc1NC(=O)CN1CCN(c2ccccc2F)CC1 was read as TDP1 cell CPT inconclusive, Giardia kill inactive, TDP1 inh inactive, IL-1B inflam inh inactive, ELG1 DNA repair inconclusive and TDP1 cell noCPT 13µM.
COc1ccc(N2CCN(C(=O)c3ccccc3F)CC2)c([N+](=O)[O-])c1 was read as TDP1 cell CPT inconclusive, Giardia kill inactive, TDP1 inh inactive, IL-1B inflam inh inconclusive, ELG1 DNA repair inactive and TDP1 cell noCPT inconclusive.
For Cc1ccc(Cl)cc1NC(=O)Nc1cn(CC(C)C)c(=O)c2ccccc12 the results were TDP1 cell CPT inactive, TDP1 inh inactive and TDP1 cell noCPT inactive.
`CC1(c2ccc([N+](=O)[O-])c(CS(=O)(=O)c3ccccc3)c2)OCCO1` gave TDP1 cell CPT inactive, Giardia kill inactive, TDP1 inh inactive, IL-1B inflam inh inactive, ELG1 DNA repair inactive and TDP1 cell noCPT inactive.
COc1ccccc1CNC(=O)CN1C(=O)CCc2cc(S(=O)(=O)N3CCOCC3)ccc21 was read as TDP1 cell CPT inactive, TDP1 inh inactive and TDP1 cell noCPT inactive.
CC(Sc1nnc(NC2CCCCC2)s1)C(=O)Nc1ccc2c(c1)C(=O)c1ccccc1C2=O (centres undefined) was read as TDP1 cell CPT inconclusive, Giardia kill inactive, TDP1 inh inactive, IL-1B inflam inh inactive, ELG1 DNA repair inconclusive and TDP1 cell noCPT 20.6µM.
CCc1cccc(NC(=O)Cc2ccc(OC)c(OC)c2)c1 was read as TDP1 cell CPT inconclusive, Giardia kill inactive, TDP1 inh inactive, IL-1B inflam inh inactive, ELG1 DNA repair inactive and TDP1 cell noCPT 13µM.
Screening CCCCNC(=O)C(NC(=O)c1ccc(=O)[nH]c1)C(=O)c1ccccc1 (centres undefined) returned TDP1 cell CPT inactive, IL-1B inflam inh inactive and TDP1 cell noCPT inactive.
O=[N+]([O-])c1ccc(O)c(/C=N\N=C2c3ccccc3-c3ccccc32)c1 was read as TDP1 cell CPT 23µM, Giardia kill inactive, TDP1 inh inactive, IL-1B inflam inh inactive, ELG1 DNA repair inconclusive and TDP1 cell noCPT 12µM.
Cc1cccc(OCC(=O)Nc2ccc(S(=O)(=O)Nc3onc(C)c3C)cc2)c1C was read as TDP1 cell CPT inactive, Giardia kill inactive, TDP1 inh inactive, IL-1B inflam inh inactive, ELG1 DNA repair inactive and TDP1 cell noCPT inconclusive.
CC(C)Cc1nn2c(=O)cc(COC(=O)c3cccc(NC(=O)c4cccs4)c3)nc2s1 was read as TDP1 cell CPT inconclusive, TDP1 inh inactive and TDP1 cell noCPT 8.2µM.
O=C(CSc1nnc(CNC(=O)c2c(F)cccc2F)o1)NCc1ccco1 was read as TDP1 cell CPT inactive, Giardia kill inactive, TDP1 inh 50.1µM, IL-1B inflam inh inactive, ELG1 DNA repair inactive and TDP1 cell noCPT inactive.
COc1ccc(S(=O)(=O)N(CC(=O)Nc2ccc3c(c2)OCO3)c2ccccc2OC)cc1 was read as TDP1 cell CPT 21µM, Giardia kill inactive, TDP1 inh inactive, IL-1B inflam inh inactive, ELG1 DNA repair inconclusive and TDP1 cell noCPT 15µM.
Screening CS(=O)(=O)c1ncc(Cl)c(C(=O)N2CCN(c3cccc(Cl)c3)CC2)n1 returned TDP1 cell CPT 1.03µM, Giardia kill inconclusive, TDP1 inh inactive and TDP1 cell noCPT 0.517µM.
For O=C(CSc1nc(N2CCOCC2)nc(N2CCOCC2)n1)Nc1ccc([N+](=O)[O-])cc1 the results were TDP1 cell CPT inconclusive, Giardia kill inactive, TDP1 inh inactive, IL-1B inflam inh inactive, ELG1 DNA repair 16.4µM and TDP1 cell noCPT inconclusive.
Screening C=CCNc1nnc(SC2CC(=O)N(c3ccc(OCCC)cc3)C2=O)s1 (centres undefined) returned TDP1 cell CPT 1.84µM, Giardia kill inactive, TDP1 inh inactive, IL-1B inflam inh inactive, ELG1 DNA repair inactive and TDP1 cell noCPT 4.11µM.
`COC(=O)Nc1ccc(S(=O)(=O)N2CCC(C(=O)NCc3ccc4c(c3)OCO4)CC2)cc1` gave TDP1 cell CPT inactive, Giardia kill inactive, TDP1 inh inactive, IL-1B inflam inh inactive, ELG1 DNA repair inconclusive and TDP1 cell noCPT inactive.
`O=C(CSc1nc(Nc2ccccc2)nc(N2CCOCC2)n1)Nc1ccc([N+](=O)[O-])cc1` gave TDP1 cell CPT 18.4µM, Giardia kill inactive, TDP1 inh inactive, IL-1B inflam inh inconclusive, ELG1 DNA repair inconclusive and TDP1 cell noCPT 14.6µM.
For COc1ccc(-c2noc(COc3ccccc3OC)n2)cc1OC the results were TDP1 cell CPT 16.4µM, Giardia kill inactive, TDP1 inh inactive, IL-1B inflam inh inactive, ELG1 DNA repair inactive and TDP1 cell noCPT inconclusive.
Screening Cc1ccc(OC(C)C(=O)N2CCN(CCc3ccncc3)CC2)cc1C (centres undefined) returned TDP1 cell CPT inactive, TDP1 inh inactive and TDP1 cell noCPT inconclusive.
`COc1cc(=O)n2c(c1C(=O)N(C)C(C)c1ccco1)CCN(C(=O)c1ccc(C(C)=O)cc1)CC2` (centres undefined) gave TDP1 cell CPT inactive and TDP1 cell noCPT inactive.
COCCCNC(=O)c1ccc(C(=O)NCCCOC)cc1 was read as TDP1 cell CPT inactive, Giardia kill inactive, TDP1 inh inactive, IL-1B inflam inh inactive, ELG1 DNA repair inactive and TDP1 cell noCPT inactive.
Screening O=C(OCc1cc(=O)n2c3c(sc2n1)CCCC3)c1cccc(NC(=O)c2ccccc2F)c1 returned TDP1 cell CPT inconclusive, TDP1 inh inactive and TDP1 cell noCPT inconclusive.
